Measured values: PubChem BioAssay
Activity calls are given as the source filed them. Unless noted, how the calls were made is not given here.

Experiments:
[1] = compound effects on lung adenocarcinoma cell viability – A549, calcein-AM fluorescence, 48 h, basal, profiling panel (AID 1162); settings: higher = more signal; further: test concentration not given here
[2] = compound effects on differentiated 3T3-L1 adipocyte viability – cell-based, 3T3-L1 adipocytes, calcein-AM fluorescence, 48 h, basal, profiling panel (AID 1163); settings: 3T3-L1 adipocytes viability, higher = more signal; further: test concentration not given here
[3] = compound effects on hepatocellular carcinoma cell viability – HepG2, calcein-AM fluorescence, 48 h, basal, profiling panel (AID 1164); settings: higher = more signal; further: test concentration not given here
[4] = compound effects on multiple myeloma cell viability – MM1S, calcein-AM fluorescence, 48 h, basal, profiling panel (AID 1165); settings: higher = more signal;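 further: viability of MM1S multiple myeloma cells under basal unstimulated conditions; test concentration not given here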
[5] = calcein-AM signal in unstimulated myeloma cells – cell-based, calcein-AM fluorescence, 48 h, PK04 Diversity Set, profiling panel (AID 1166); settings: RPMI8226 myeloma viability, higher = more signal;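 further: cells grown under basal conditions without added stimulus; test concentration not given here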
[6] = JC-1 mitochondrial signal, unstimulated HepG2 cells – cell-based, JC-1 fluorescence, 24 h, 100 nL compound, profiling panel (AID 1167); settings: HepG2 mitochondrial potential, higher = more signal; further: test concentration not given here
[7] = JC-1 mitochondrial signal, unstimulated adipocytes – cell-based, JC-1 fluorescence, 3T3-L1 adipocytes, 24 h, 100 nL compound, profiling panel (AID 1168); settings: JC-1 mitochondrial fluorescence, higher = more signal, called active from +8 up or from −8 down; further: test concentration not given here
[8] = JC-1 mitochondrial signal, unstimulated myeloma cells – cell-based, JC-1 fluorescence, RPMI8226, 24 h, 100 nL compound, profiling panel (AID 1169); settings: JC-1 mitochondrial potential fluorescence, higher = more signal; further: test concentration not given here
[9] = JC-1 mitochondrial signal, unstimulated MM1S myeloma – cell-based, JC-1 fluorescence, 24 h, 100 nL compound, profiling panel (AID 1170); settings: MM1S mitochondrial potential, higher = more signal; further: test concentration not given here
[10] = resazurin metabolic signal in A549 cells – cell-based, resazurin fluorescence, 24 h, PK04 Diversity Set, profiling panel (AID 1171); settings: A549 viability, higher = more signal, called active from +8 up or from −8 down; further: test concentration not given here
[11] = resazurin metabolic signal in HepG2 cells – cell-based, resazurin fluorescence, 24 h, PK04 Diversity Set, profiling panel (AID 1172); settings: HepG2 viability, higher = more signal; further: test concentration not given here
[12] = budding yeast growth changes without added modifier – OD600, strain BY4716, 24 h, basal condition, primary screen (AID 1173); settings: S. cerevisiae BY4716 growth, OD600, 24 h; higher = more signal, called active from +8 up or from −8 down
[13] = viability profiling in MM1S myeloma cells – cell-based, resazurin fluorescence, basal, 24 h, PK04 Diversity Set, profiling panel (AID 1174); settings: higher = more signal, called active from +8 up or from −8 down; further: test concentration not given here
[14] = target: Dihydroorotate dehydrogenase (quinone), mitochondrial (Plasmodium falciparum (isolate 3D7)) (UniProt Q08210); test: inhibition of P. falciparum DHODH – biochemical, C-terminal His tag, absorbance 600 nm, primary screen (AID 1175); settings: PfDHODH enzyme, DCIP absorbance 600 nm; higher = more signal, called active from +8 up or from −8 down;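 further: recombinant parasite enzyme with a five histidine tag at its C terminus; test concentration not given here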
Dihydroorotate dehydrogenase (quinone), mitochondrial (Plasmodium falciparum (isolate 3D7)), sequence (Q08210 whole entry, looked up): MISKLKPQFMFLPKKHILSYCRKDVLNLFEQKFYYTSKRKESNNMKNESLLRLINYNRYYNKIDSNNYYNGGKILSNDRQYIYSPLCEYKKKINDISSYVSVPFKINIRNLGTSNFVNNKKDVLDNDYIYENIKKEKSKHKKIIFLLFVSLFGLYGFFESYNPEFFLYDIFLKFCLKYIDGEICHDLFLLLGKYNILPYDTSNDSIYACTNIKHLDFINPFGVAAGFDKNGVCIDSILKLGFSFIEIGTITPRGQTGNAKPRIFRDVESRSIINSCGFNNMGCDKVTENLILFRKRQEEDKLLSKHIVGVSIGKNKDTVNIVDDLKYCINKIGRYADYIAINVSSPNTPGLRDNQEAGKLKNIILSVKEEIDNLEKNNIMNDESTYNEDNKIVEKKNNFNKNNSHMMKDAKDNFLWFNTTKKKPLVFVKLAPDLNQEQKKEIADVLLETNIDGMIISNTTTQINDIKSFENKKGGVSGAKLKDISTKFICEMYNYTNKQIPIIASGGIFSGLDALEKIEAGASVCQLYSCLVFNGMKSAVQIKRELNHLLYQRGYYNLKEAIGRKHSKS

[15] = inhibition of PAO1 biofilm formation – strain PAO1, LB-PBS medium, absorbance 600 nm, primary screen (AID 1176); further: test concentration not given here; settings: P. aeruginosa PAO1 growth/biofilm, A600, 12 h; higher = more signal
[16] = growth modulation of vineyard yeast isolate – strain RM11-1a, OD600, basal, 24 h, primary screen (AID 1177);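 further: cultures grown under basal conditions with no added stressor; test concentration not given here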; settings: S. cerevisiae RM11-1a growth, OD600, 24 h; higher = more signal, called active from +8 up or from −8 down
[17] = growth of efflux-deficient E. coli DRC39 – strain DRC39, OD650, 24 h, E. coli filamentation inducers, primary screen (AID 1178);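 further: growth measured as culture turbidity by optical density at 650 nm; test concentration not given here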; settings: E. coli DRC39 acrAB, higher = more signal, called active from +8 up or from −8 down
[18] = growth of efflux-deficient E. coli DRC39 – strain DRC39, OD650, 48 h, E. coli filamentation inducers, primary screen (AID 1179);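 further: screen aims at cell division blockers that make cells filament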; settings: E. coli DRC39 delta-acrAB growth, higher = more signal, called active from +8 up or from −8 down
[19] = viability profiling in RPMI8226 myeloma cells – cell-based, resazurin fluorescence, basal, 24 h, PK04 Diversity Set, profiling panel (AID 1180); settings: higher = more signal;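 further: RPMI8826 multiple myeloma cell line at 5000 cells per well; test concentration not given here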
[20] = target: E3 ubiquitin-protein ligase XIAP (Homo sapiens) (UniProt P98170); test: small molecules binding XIAP protein – biophysical, small-molecule microarray, fluorescence 635 nm, primary screen (AID 1181); settings: higher = more signal;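 further: score merges 667 nm emission and signal to noise over triplicate slides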
E3 ubiquitin-protein ligase XIAP (Homo sapiens), sequence (P98170 whole entry, looked up): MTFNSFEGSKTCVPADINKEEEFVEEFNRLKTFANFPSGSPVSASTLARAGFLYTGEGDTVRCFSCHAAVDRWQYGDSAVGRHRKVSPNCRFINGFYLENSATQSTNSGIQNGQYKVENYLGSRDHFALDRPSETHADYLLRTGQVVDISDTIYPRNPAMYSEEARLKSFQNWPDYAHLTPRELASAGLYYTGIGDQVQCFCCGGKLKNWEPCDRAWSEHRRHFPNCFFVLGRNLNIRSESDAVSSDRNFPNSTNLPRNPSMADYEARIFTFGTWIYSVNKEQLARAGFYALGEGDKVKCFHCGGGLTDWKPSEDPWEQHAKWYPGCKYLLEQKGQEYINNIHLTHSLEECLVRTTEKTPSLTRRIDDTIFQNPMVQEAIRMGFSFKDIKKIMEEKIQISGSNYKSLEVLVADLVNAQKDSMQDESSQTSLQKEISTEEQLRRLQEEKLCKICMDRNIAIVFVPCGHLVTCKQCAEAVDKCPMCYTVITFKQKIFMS

COC(=O)[C@H](Cc1ccc(O)cc1)N1CC2=CCCC=C[C@@H]2[C@H]1[C@H](O)Cc1ccccc1 showed a z-score [1] of 0.852, a z-score [2] of 0.308 and a z-score [3] of -0.231. For the same molecule, the z-score [4] was -3.12, the z-score [5] was -0.833 and the z-score [6] was -1.68. For the same molecule, the z-score [7] was -0.501 (inactive), the z-score [8] was -0.521 and the z-score [9] was -1.58. The z-score [10] was 0.481 (inactive), the z-score [11] was 0.969 and the z-score [12] was -2.95 (inactive). The z-score [13] was 0.658 (inactive), the composite z-score [14] was -0.574 (inactive) and the z-score [15] was 0.106 (inactive). For the same molecule, the z-score [16] was -0.889 (inactive), the z-score [17] was 1.34 (inactive) and the z-score [18] was 1.34 (inactive). For the same molecule, the z-score [19] was 0.601 and the composite z-score [20] was -0.219.
COCCOC(=O)N1C(=O)[C@@]2(c3cc(C#Cc4ccc(OC)cc4)ccc31)[C@H](c1ccc(OCCO)cc1)N1[C@H](c3ccccc3)[C@H](c3ccccc3)OC(=O)[C@H]1[C@@H]2C(=O)N1CCCCCCC1 showed a z-score [1] of 0.571, a z-score [2] of 1.96 and a z-score [3] of 0.856. It also gave a z-score [4] of -0.0692, a z-score [5] of 0.81 and a z-score [6] of -0.16. The z-score [7] was -2.31 (inactive), the z-score [8] was -0.684 and the z-score [9] was -1. The z-score [10] was -0.436 (inactive), the z-score [11] was -0.266 and the z-score [12] was 0.376 (inactive). The z-score [13] was 0.699 (inactive), the composite z-score [14] was -1.31 (inactive) and the z-score [15] was 2.17 (inactive). The z-score [16] was 0.277 (inactive), the z-score [17] was 0.0117 (inactive) and the z-score [18] was 1.19 (inactive). The z-score [19] was 0.746 and the composite z-score [20] was 0.0162.
For NC(=O)NCC#Cc1ccc2c(c1)[C@]1(C(=O)N2)[C@H](C(=O)Nc2nc3ccccc3s2)[C@H]2C(=O)O[C@H](c3ccccc3)[C@H](c3ccccc3)N2[C@@H]1c1ccc(OCCO)cc1, the z-score [1] was -0.163, the z-score [2] was 0.466 and the z-score [3] was -1.43. For the same molecule, the z-score [4] was -0.231, the z-score [5] was -0.349 and the z-score [6] was -3.18. For the same molecule, the z-score [7] was 0.272 (inactive), the z-score [8] was -1.14 and the z-score [9] was -1.88. The z-score [10] was 0.767 (inactive), the z-score [11] was 1.1 and the z-score [12] was 1.12 (inactive). For the same molecule, the z-score [13] was 0.365 (inactive), the composite z-score [14] was -0.396 (inactive) and the z-score [15] was 3.99 (inactive). For the same molecule, the z-score [16] was 1.27 (inactive), the z-score [17] was 0.426 (inactive) and the z-score [18] was -0.221 (inactive). It also gave a z-score [19] of -0.271 and a composite z-score [20] of 0.013.
With CN1C(=O)[C@]2(CCS(=O)(=O)c3ccccc3)N=C(c3ccc(OCCCO)cc3)O[C@@H]2c2ccccc21 the z-score [1] was -0.189, the z-score [2] was -1.15 and the z-score [3] was 0.881. The z-score [4] was -2.04, the z-score [5] was -1.77 and the z-score [6] was -0.447. For the same molecule, the z-score [7] was -0.466 (inactive), the z-score [8] was -0.852 and the z-score [9] was 0.48. For the same molecule, the z-score [10] was -0.015 (inactive), the z-score [11] was -0.0688 and the z-score [12] was 0.902 (inactive). For the same molecule, the z-score [13] was -0.101 (inactive), the composite z-score [14] was 0.349 (inactive) and the z-score [15] was -0.0279 (inactive). For the same molecule, the z-score [16] was 2.34 (inactive), the z-score [17] was 0.124 (inactive) and the z-score [18] was -0.687 (inactive). For the same molecule, the z-score [19] was -1.02 and the composite z-score [20] was 0.0506.
Molecule CC=CC(O)C1C=CC2C(=O)N(C)C(=O)C2N1NC(=O)OC(C)(C)C (stereo not given) has a z-score [1] of -0.73, a z-score [2] of -0.604 and a z-score [3] of -0.39. For the same molecule, the z-score [4] was -0.354, the z-score [5] was -0.303 and the z-score [6] was -1.55. The z-score [7] was -0.238 (inactive), the z-score [8] was 0.397 and the z-score [9] was 0.163. For the same molecule, the z-score [10] was -0.383 (inactive), the z-score [11] was -1 and the z-score [12] was 0.906 (inactive). For the same molecule, the z-score [13] was -0.524 (inactive), the composite z-score [14] was -0.0735 (inactive) and the z-score [15] was -0.0625 (inactive). The z-score [16] was -0.243 (inactive), the z-score [17] was -0.447 (inactive) and the z-score [18] was -0.504 (inactive). The z-score [19] was -0.939 and the composite z-score [20] was 0.0621.
COCCOC(=O)N1C(=O)[C@@]2(c3cc(C#CC4=CCCCC4)ccc31)[C@H](c1ccc(OCCO)cc1)N1[C@H](c3ccccc3)[C@H](c3ccccc3)OC(=O)[C@H]1[C@@H]2C(=O)N1CCCCCCC1 showed a z-score [1] of 0.508, a z-score [2] of 1.35 and a z-score [3] of 1.5. The z-score [4] was 0.177, the z-score [5] was -0.288 and the z-score [6] was -0.288. The z-score [7] was -2.7 (inactive), the z-score [8] was -1.19 and the z-score [9] was -1.21. The z-score [10] was -2.16 (inactive), the z-score [11] was -0.748 and the z-score [12] was -0.747 (inactive). The z-score [13] was -0.168 (inactive), the composite z-score [14] was -0.859 (inactive) and the z-score [15] was 3.23 (inactive). For the same molecule, the z-score [16] was -0.766 (inactive), the z-score [17] was -0.363 (inactive) and the z-score [18] was 0.817 (inactive). The z-score [19] was -0.435 and the composite z-score [20] was 0.248.
In the case of C=CC[C@@]1(C(=O)O)N=C(c2ccc(OCCCO)cc2)O[C@@H]1c1ccccc1CN=[N+]=[N-], the z-score [1] is reported as -0.473, the z-score [2] is reported as 0.891 and the z-score [3] is reported as 0.545. The z-score [4] was 0.15, the z-score [5] was 0.0466 and the z-score [6] was 0.171. The z-score [7] was -0.164 (inactive), the z-score [8] was -0.973 and the z-score [9] was -1.54. The z-score [10] was 0.611 (inactive), the z-score [11] was 0.793 and the z-score [12] was -2.58 (inactive). The z-score [13] was 0.747 (inactive), the composite z-score [14] was -0.0013 (inactive) and the z-score [15] was -0.043 (inactive). The z-score [16] was -0.534 (inactive), the z-score [17] was 0.8 (inactive) and the z-score [18] was 0.302 (inactive). For the same molecule, the z-score [19] was 1.1 and the composite z-score [20] was 0.565.
With C[N+](C)(C)CCCC[C@@H]1NC(=O)[C@H]2C[C@@H](C(=O)NCCCCCNC(=O)CS)[C@@H](c3ccc(O)cc3)N2C1=O the z-score [1] was 0.809, the z-score [2] was -0.464 and the z-score [3] was 0.664. It also gave a z-score [4] of 0.949, a z-score [5] of -1.51 and a z-score [6] of 1.45. The z-score [7] was -0.0341 (inactive), the z-score [8] was 0.287 and the z-score [9] was -0.013. For the same molecule, the z-score [10] was -0.567 (inactive), the z-score [11] was -0.532 and the z-score [12] was -0.905 (inactive). The z-score [13] was 0.469 (inactive), the composite z-score [14] was -1.3 (inactive) and the z-score [15] was 0.82 (inactive). For the same molecule, the z-score [16] was -2.28 (inactive), the z-score [17] was 0.902 (inactive) and the z-score [18] was 1.33 (inactive). For the same molecule, the z-score [19] was -0.178 and the composite z-score [20] was -0.216.
Molecule Cc1ccc(S(=O)(=O)N2[C@@H](c3ccccc3)C(C(=O)O)=CC[C@H]2c2ccc(C#N)cc2)cc1 has a z-score [1] of -0.283, a z-score [2] of -0.287 and a z-score [3] of -0.187. For the same molecule, the z-score [4] was -0.44, the z-score [5] was -0.471 and the z-score [6] was -0.556. The z-score [7] was -0.633 (inactive), the z-score [8] was -0.748 and the z-score [9] was 0.226. For the same molecule, the z-score [10] was -0.748 (inactive), the z-score [11] was -0.847 and the z-score [12] was -0.647 (inactive). For the same molecule, the z-score [13] was -1.35 (inactive), the composite z-score [14] was 0.0114 (inactive) and the z-score [15] was 0.0794 (inactive). The z-score [16] was 0.11 (inactive), the z-score [17] was -0.674 (inactive) and the z-score [18] was -0.841 (inactive). For the same molecule, the z-score [19] was -1.28 and the composite z-score [20] was 0.15.
